This is part of a sample that, as a whole, favours compounds with a hit. Of some 83,000 tested, about 20% had one in any assay.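 Note: values are percent growth. 100 is the growth of untreated cells, values between 100 and 0 indicate rising inhibition; between -100 and 0 indicates cell death.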 Values without a mark were called inactive. Activity calls are given as the source filed them. Rule for the calls: active = growth percent below 10; inactive = the rest.
Assays:
Assay in all cases: NCI-60 one-dose screen, 48 h (100 = growth as untreated, 0 = no growth, -100 = all killed)
Settings in all cases: 10 µM unless noted
SR leukemia = test system: SR leukemia
RPMI-8226 leukemia = test system: RPMI-8226 leukemia
OVCAR-8 ovarian = test system: OVCAR-8 ovarian
OVCAR-5 ovarian = test system: OVCAR-5 ovarian
OVCAR-4 ovarian = test system: OVCAR-4 ovarian
SK-OV-3 ovarian = test system: SK-OV-3 ovarian
IGROV1 ovarian = test system: IGROV1 ovarian
OVCAR-3 ovarian = test system: OVCAR-3 ovarian
HS 578T breast = test system: HS 578T breast
NCI/ADR-RES ovarian = test system: NCI/ADR-RES ovarian
T-47D breast = test system: T-47D breast
BT-549 breast = test system: BT-549 breast
MDA-MB-435 melanoma = test system: MDA-MB-435 melanoma
SW-620 colon = test system: SW-620 colon
MCF7 breast = test system: MCF7 breast
HCT-116 colon = test system: HCT-116 colon
HCC-2998 colon = test system: HCC-2998 colon
KM12 colon = test system: KM12 colon

Row | SMILES | growth (SR leukemia) | growth (RPMI-8226 leukemia) | growth (OVCAR-8 ovarian) | growth (OVCAR-5 ovarian) | growth (OVCAR-4 ovarian) | growth (SK-OV-3 ovarian) | growth (IGROV1 ovarian) | growth (OVCAR-3 ovarian) | growth (HS 578T breast) | growth (NCI/ADR-RES ovarian) | growth (T-47D breast) | growth (BT-549 breast) | growth (MDA-MB-435 melanoma) | growth (SW-620 colon) | growth (MCF7 breast) | growth (HCT-116 colon) | growth (HCC-2998 colon) | growth (KM12 colon)
1 | C=C1C(=O)O[C@H]2[C@H]1CC/C(COC(=O)c1ccc(C#N)cc1)=C\CC[C@@]1(C)O[C@@H]21 | -10% (active) | -35.8% (active) | 1.03% (active) | 34.5% | 35.9% | 106% | 7.59% (active) | -10.7% (active) | 70% | 54.5% | -16.2% (active) | 29.7% | 24% | -27.7% (active) | 0.298% (active) | -60.3% (active) | 91.1% | 84.8%
2 | CO[C@H]1/C=C/C=C/C=C/C[C@H](OC(=O)[C@@H](C)NC(=O)C2CCCCC2)[C@H](C)[C@@H](O)/C(C)=C\CCC2=CC(=O)C=C(NC(=O)C1)C2=O | 3.26% (active) | -26.5% (active) | -16.2% (active) | 3.19% (active) | -13.9% (active) | -21.3% (active) | 3.97% (active) | -19.9% (active) | -16.2% (active) | 32% | -15.1% (active) | -19.6% (active) | -29.1% (active) | 2.69% (active) | -11% (active) | -18.4% (active) | -19.2% (active) | -9.05% (active)
3 | CCc1ccc(C2=C/C(=C/c3ccc(Cl)cc3)C(=O)N2CCc2ccc(S(N)(=O)=O)cc2)cc1 | 6.7% (active) | 18.9% | 21.5% | 47.2% | 32.1% | 46% | 27.7% | 23.6% | 62.6% | 51.8% | 0.105% (active) | 38% | 36.7% | 25.2% | 6.29% (active) | 13.6% | 24.8% | 18.8%
4 | C[C@]12CC[C@@H]3c4ccc(O)c(N)c4CC[C@H]3[C@@H]1CC[C@@H]2O | 98.1% | 85.5% | 104% | 117% | 110% | 128% | 136% | 100% | 99.2% | 105% | 124% | 99.3% | 108% | 122% | 116% | 89.9% | 120% | 103%
5 | Cc1ccc(-c2cn3cc([N+](=O)[O-])ccc3n2)cc1 | 75.5% | 72.6% | 76.7% | 109% | 78.1% | 102% | 71% | 101% | 97.1% | 83.4% | 46.6% | 53.9% | 70.8% | 100% | 34.8% | 70.3% | 88% | 91.4%
6 | O=C(O)c1ccc(-n2cc(/C=N/Nc3ccccc3F)c(-c3ccc(O)cc3)n2)cc1 | 73.6% | 59.1% | 88.4% | 80.9% | 94.8% | 102% | 81% | 82.7% | 92.4% | 80% | 62.7% | 80.3% | 74.8% | 61.8% | 73.7% | 71.2% | 86.4% | 57.9%
7 | COc1ccc(-c2coc3c(CO)c(O)ccc3c2=O)cc1 | 25.5% | 36.6% | 73.6% | 102% | 75.6% | 84.7% | 61.2% | 9.94% (active) | 57.2% | 86.3% | 61.8% | 14.2% | 60.2% | 83.5% | 40.8% | 19.3% | 29.6% | 60.4%
8 | COc1cc(/C=C/C(=O)N2CCC=CC2=O)cc(OC)c1OC | 10.3% | -11.3% (active) | 4.06% (active) | 86.6% | 48.8% | 105% | 30.9% | 18.5% | 84.5% | 67.2% | 25.6% | 58.3% | 57.2% | 29.3% | 15.3% | 6.96% (active) | 100% | 66.6%
9 | CCc1c(C)c2cc3c(c(C)c2oc1=O)OCC(=O)N3 | 4.96% (active) | 90.9% | 74.6% | 77.9% | 79.5% | 78.6% | 51.7% | 73.8% | 59.5% | 75.1% | 58.6% | 74.7% | 74.5% | 90.3% | 82.1% | 52.7% | 90% | 84.3%
